{"source": "paper PMC12864922", "about": "“TDP-43 directly inhibits mRNA accumulation in neurites through modulation of mRNA stability”", "binders": {"B1": {"name": "ENSMUSG00000042529.155|Kcnj12|40:44 (ssRNA)", "RNA": "GGGAGUUCUACAGUCCGACGAUCGCUUCGAUAUCCGCAUGCUAAGAGUGGGUGCUUCUUAGAAAAGGACACUCAGGAAAUUACAUACGGGUCUGGGUCCCACAUCCCCAGGAAGUGGGUCAGCCCCACGUCCCCCGCUGGACUCACAGCUUGAGUUGUGCCUUAGAGACUCUGGUUGUCUGGCUUCCGUCAUUUCUGGUUUUCUCAGACUUGUUUAAUCUUUCCCUACUGCCCUAAGUCCACUCAUGAAGCUCCCCAGGCCCUUCUGAGAUUGCAGAGGCUGCUUGCUCAUAGCCAUGACCCUCUCUUGCGGUCGCACUAGUGUGGAAUUCUCGGGUGUCAAGG"}, "B2": {"name": "ENSMUSG00000031028.502|Tub (ssRNA)", "RNA": "GGGAGUUCUACAGUCCGACGAUCGCUUCGAUAUCCGCAUGCUACAAGUAAGGUGUGUGCCUCUGGGAAGACAGGAGUCGGAAGCCAAGGUGUGUGGCAACAGUCUGGAAGAGAGCUUUUGGUAAUCAUACCGUCUUCAGUGACAAGGCAACAAUGCUGUAAAGUGGGUUUGUUUGGUUUUGUUUUUUCUUUCUCUUUUAUGGAAAUGGCAGGUCUAUUUGCCUCAAACGUUAUGUAGAAGUAGUUCUAAGUUUAACAAGCAAUAGAGAUGACUGCUUAGCUAGGAUCUGCAGGGAGCUCUGCUCUCUUGCGGUCGCACUAGUGUGGAAUUCUCGGGUGUCAAGG"}, "B3": {"name": "ENSMUSG00000042529.125|Kcnj12|220:224 (ssRNA)", "RNA": "GGGAGUUCUACAGUCCGACGAUCGCUUCGAUAUCCGCAUGCUAGUGGGGCCCACUAGGGUGAAUCUGGCUUGCUCUUCUGUUUGAUGUUGUUGUACCUCAGCUGCCUCAGGGCUGGGUUUAGACACCCCUUCCCCCACCCCCACUCCGUACUCCCUGUUGUGCUUCCCUUCCUAUUUAGUCCCAGGUCUCCACCCCUUGCAGCGAGGGGGCAUAGGAAACACCAGAGUGGGUGCUUCUUAGAAAAGGACACUCAGGAAAUUACAUACGGGUCUGGGUCCCACAUCCCCAGGAAGUGGGUCAGCCUCUUGCGGUCGCACUAGUGUGGAAUUCUCGGGUGUCAAGG"}, "B4": {"name": "ENSMUSG00000031028.204|Tub|197:201;203:208 (ssRNA)", "RNA": "GGGAGUUCUACAGUCCGACGAUCGCUUCGAUAUCCGCAUGCUACUCUUCCCAGUUCCAGAGAUGAAACCCCUCCGAGUUAAUGUAUAAGGUUGGAAACCUUUCAGUAGGGAAUCAGGCAGUUCCCUGUUGAAAGUUGUCUGAGUUUUUGCACACCAUUCUGAUCUGAUGUGGCCUGUGCCUGGCUCCUCUAUGAGGACUUCGAGCUGUGCACAGACCUUAGCAGGACCACUGCACACUUACACACACACACACAGGCAGCCCAAGGGUUCUGGGGCUGGGCUUGGACACGCCCUCCAUUGGGACUCUUGCGGUCGCACUAGUGUGGAAUUCUCGGGUGUCAAGG"}, "B5": {"name": "ENSMUSG00000032194.8|Kank2 (ssRNA)", "RNA": "GGGAGUUCUACAGUCCGACGAUCGCUUCGAUAUCCGCAUGCUAGCCGAGGAGUGAAUACAGGGAGGAGCCAGUGAGUCCCCCAGGACCCACCAGCCACAAGCCACGCAUCAAACCGUCCCUCCUCCAUCCCUCUGUCCCAUUCUGCCUCGGCAUUCCUCAGCCCCUGAACUUCCCUGAGGGAGCCCUGACAUCUACCAGGCUCAAGCUCCUGGAAGCCUUUCCCAGCACCCUGGGUUCAAAGCCAGAAAGCCAAGCUACAUUCUCCUCCCAGUUGGCACCAGUUGACAACGCCUUGGGUGUGGCUCUUGCGGUCGCACUAGUGUGGAAUUCUCGGGUGUCAAGG"}, "B6": {"name": "ENSMUSG00000031028.492|Tub|69:75;106:112 (ssRNA)", "RNA": "GGGAGUUCUACAGUCCGACGAUCGCUUCGAUAUCCGCAUGCUAUUUAAAUGAACAUGGGGUGGUGAUGGUGCCUUAACAAUCUUGACACUAAGGUGAAGCAAGCAAGUAAGCACACACCCUCUGGGAAGACAGGAGUCGGAAGCCAAGCACACACGCAACAGUCUGGAAGAGAGCUUUUGGUAAUCAUACCGUCUUCAGUGACAAGGCAACAAUGCUGUAAAGUGGGUUUGUUUGGUUUUGUUUUUUCUUUCUCUUUUAUGGAAAUGGCAGGUCUAUUUGCCUCAAACGUUAUGUAGAAGUAGCUCUUGCGGUCGCACUAGUGUGGAAUUCUCGGGUGUCAAGG"}, "B7": {"name": "ENSMUSG00000061578.750|Ksr2 (ssRNA)", "RNA": "GGGAGUUCUACAGUCCGACGAUCGCUUCGAUAUCCGCAUGCUACAAGUUUGAGUCUCCAUAUGGGCCCUUCCUGUCCUCAUGCCCUGCCUGUCUUCAUUCCACCCAUCCACCCUCCUAAGGAUUGGUCUUGUUCCGAGAGUGAUCCUGGUAACGCCAAGCCUCCCUCUGCCCCUGUGUUGGCUUCUGUGACGGACUACCACACACCAAGAGGUUUUUCACAGUGAAGAUGUAUGCUCUCACCAUCCUACAGAUGCAAAGACCAAACACAAAGUGUCUGCAUGACCUUCCCCCUCUGGAAUUUGCUCUUGCGGUCGCACUAGUGUGGAAUUCUCGGGUGUCAAGG"}, "B8": {"name": "ENSMUSG00000028439.170|Fam219a (ssRNA)", "RNA": "GGGAGUUCUACAGUCCGACGAUCGCUUCGAUAUCCGCAUGCUAUGUAUGAUAUGGUAUGGUAUGGUAUGGUAUGGUAUGGUAUGGUAUGCACAUGUGUGUGCAUGUGUGUGUGCCUGUGUGUGUGCGUGUGCGUGUGUGUAUGUGUGUGCGUGUGUGUGUGUGUGUGUUGUACCCGAGUGUGUGUUGAGCCUAUCUGUCCAGGGAACCAGAUUGGUGUCCGAGAUGAGGAAAUGGCUGUGGCCUGGGAAAUCAGUGAGAGGCCGCUUGGGAAUGAGAAUGCAGUGGACUGAAAGCACAGCCUGCUCUUGCGGUCGCACUAGUGUGGAAUUCUCGGGUGUCAAGG"}, "B9": {"name": "ENSMUSG00000028439.173|Fam219a (ssRNA)", "RNA": "GGGAGUUCUACAGUCCGACGAUCGCUUCGAUAUCCGCAUGCUAAUGGUAUGGUAUGGUAUGGUAUGGUAUGCACAUGUGUGUGCAUGUGUGUGUGCCUGUGUGUGUGCGUGUGCGUGUGUGUAUGUGUGUGCGUGUGUGUGUGUGUGUGUUGUACCCGAGUGUGUGUUGAGCCUAUCUGUCCAGGGAACCAGAUUGGUGUCCGAGAUGAGGAAAUGGCUGUGGCCUGGGAAAUCAGUGAGAGGCCGCUUGGGAAUGAGAAUGCAGUGGACUGAAAGCACAGCCUGGCCAUCUGGAACCUGGGUCUCUUGCGGUCGCACUAGUGUGGAAUUCUCGGGUGUCAAGG"}, "B10": {"name": "ENSMUSG00000028439.171|Fam219a (ssRNA)", "RNA": "GGGAGUUCUACAGUCCGACGAUCGCUUCGAUAUCCGCAUGCUAAUAUGGUAUGGUAUGGUAUGGUAUGGUAUGGUAUGGUAUGCACAUGUGUGUGCAUGUGUGUGUGCCUGUGUGUGUGCGUGUGCGUGUGUGUAUGUGUGUGCGUGUGUGUGUGUGUGUGUUGUACCCGAGUGUGUGUUGAGCCUAUCUGUCCAGGGAACCAGAUUGGUGUCCGAGAUGAGGAAAUGGCUGUGGCCUGGGAAAUCAGUGAGAGGCCGCUUGGGAAUGAGAAUGCAGUGGACUGAAAGCACAGCCUGGCCAUCCUCUUGCGGUCGCACUAGUGUGGAAUUCUCGGGUGUCAAGG"}, "B11": {"name": "ENSMUSG00000028439.172|Fam219a (ssRNA)", "RNA": "GGGAGUUCUACAGUCCGACGAUCGCUUCGAUAUCCGCAUGCUAUAUGGUAUGGUAUGGUAUGGUAUGGUAUGGUAUGCACAUGUGUGUGCAUGUGUGUGUGCCUGUGUGUGUGCGUGUGCGUGUGUGUAUGUGUGUGCGUGUGUGUGUGUGUGUGUUGUACCCGAGUGUGUGUUGAGCCUAUCUGUCCAGGGAACCAGAUUGGUGUCCGAGAUGAGGAAAUGGCUGUGGCCUGGGAAAUCAGUGAGAGGCCGCUUGGGAAUGAGAAUGCAGUGGACUGAAAGCACAGCCUGGCCAUCUGGAACCUCUUGCGGUCGCACUAGUGUGGAAUUCUCGGGUGUCAAGG"}, "B12": {"name": "ENSMUSG00000028439.174|Fam219a|3:22;27:34;37:46;49:58;60:64;66:82;84:101;111:118 (ssRNA)", "RNA": "GGGAGUUCUACAGUCCGACGAUCGCUUCGAUAUCCGCAUGCUAUGCAUACCAUACCAUACCAUACCACAACACACACCAACACACACACCCACACACACACCCACACCCACACACAUACACACACCCACACACACACACACACAUGUACCCGACACACACAUGAGCCUAUCUGUCCAGGGAACCAGAUUGGUGUCCGAGAUGAGGAAAUGGCUGUGGCCUGGGAAAUCAGUGAGAGGCCGCUUGGGAAUGAGAAUGCAGUGGACUGAAAGCACAGCCUGGCCAUCUGGAACCUGGGUUCUGGUCUCUUGCGGUCGCACUAGUGUGGAAUUCUCGGGUGUCAAGG"}, "B13": {"name": "ENSMUSG00000028439.174|Fam219a (ssRNA)", "RNA": "GGGAGUUCUACAGUCCGACGAUCGCUUCGAUAUCCGCAUGCUAUGGUAUGGUAUGGUAUGGUAUGCACAUGUGUGUGCAUGUGUGUGUGCCUGUGUGUGUGCGUGUGCGUGUGUGUAUGUGUGUGCGUGUGUGUGUGUGUGUGUUGUACCCGAGUGUGUGUUGAGCCUAUCUGUCCAGGGAACCAGAUUGGUGUCCGAGAUGAGGAAAUGGCUGUGGCCUGGGAAAUCAGUGAGAGGCCGCUUGGGAAUGAGAAUGCAGUGGACUGAAAGCACAGCCUGGCCAUCUGGAACCUGGGUUCUGGUCUCUUGCGGUCGCACUAGUGUGGAAUUCUCGGGUGUCAAGG"}, "B14": {"name": "ENSMUSG00000028439.176|Fam219a (ssRNA)", "RNA": "GGGAGUUCUACAGUCCGACGAUCGCUUCGAUAUCCGCAUGCUAGUAUGGUAUGCACAUGUGUGUGCAUGUGUGUGUGCCUGUGUGUGUGCGUGUGCGUGUGUGUAUGUGUGUGCGUGUGUGUGUGUGUGUGUUGUACCCGAGUGUGUGUUGAGCCUAUCUGUCCAGGGAACCAGAUUGGUGUCCGAGAUGAGGAAAUGGCUGUGGCCUGGGAAAUCAGUGAGAGGCCGCUUGGGAAUGAGAAUGCAGUGGACUGAAAGCACAGCCUGGCCAUCUGGAACCUGGGUUCUGGUCCCAGCCUCGGCCUCUUGCGGUCGCACUAGUGUGGAAUUCUCGGGUGUCAAGG"}, "B15": {"name": "ENSMUSG00000028439.175|Fam219a (ssRNA)", "RNA": "GGGAGUUCUACAGUCCGACGAUCGCUUCGAUAUCCGCAUGCUAGGUAUGGUAUGGUAUGCACAUGUGUGUGCAUGUGUGUGUGCCUGUGUGUGUGCGUGUGCGUGUGUGUAUGUGUGUGCGUGUGUGUGUGUGUGUGUUGUACCCGAGUGUGUGUUGAGCCUAUCUGUCCAGGGAACCAGAUUGGUGUCCGAGAUGAGGAAAUGGCUGUGGCCUGGGAAAUCAGUGAGAGGCCGCUUGGGAAUGAGAAUGCAGUGGACUGAAAGCACAGCCUGGCCAUCUGGAACCUGGGUUCUGGUCCCAGCCUCUUGCGGUCGCACUAGUGUGGAAUUCUCGGGUGUCAAGG"}}, "note": "The full ranking holds about 9,900 sequences; the median of “r (bound/input frequency ratio)” is about 0.7, and the highest 2% start at about 6.5. Shown is part of a subset that was picked to be rich in the highest values."}
{"target": "TDP-43 (Homo sapiens, UniProt Q13148 1-414)", "sequence (Q13148 whole entry)": "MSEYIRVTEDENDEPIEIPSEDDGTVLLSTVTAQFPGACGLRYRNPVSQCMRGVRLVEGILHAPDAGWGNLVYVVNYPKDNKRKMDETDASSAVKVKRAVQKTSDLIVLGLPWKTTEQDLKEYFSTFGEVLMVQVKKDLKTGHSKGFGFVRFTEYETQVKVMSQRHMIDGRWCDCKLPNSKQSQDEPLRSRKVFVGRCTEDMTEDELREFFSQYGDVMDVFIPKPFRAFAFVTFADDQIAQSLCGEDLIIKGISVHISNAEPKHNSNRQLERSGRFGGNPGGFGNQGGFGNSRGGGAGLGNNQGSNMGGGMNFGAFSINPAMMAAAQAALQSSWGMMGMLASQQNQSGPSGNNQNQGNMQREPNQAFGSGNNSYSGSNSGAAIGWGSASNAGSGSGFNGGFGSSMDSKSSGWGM", "test": "RNA Bind-n-Seq with designed 260-mer pool; 25 mM Tris-HCl, 150 mM KCl, 3 mM MgCl2, BSA (printed 500 mg/mL), 20 units/mL SUPERase IN; pH not stated; 500 nM RNA pool, 1 h, 4 C; TDP-43 5, 50, 500 nM; high values mean tight binding", "settings": "protein: recombinant; tags: SBP (GST cleaved off with PreScission; pGEX-GST-SBP)", "procedure,_shortened": "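Binding (R) is the ratio of each oligo's mapped-read-normalized abundance in the bound fraction to its abundance in the input. To obtain it, SBP-tagged recombinant TDP-43 (5, 50 or 500 nM) on streptavidin beads was incubated with 500 nM of an in vitro-transcribed 260-nt 3′ UTR oligo pool for 1 h at 4 °C in 25 mM Tris-HCl, 150 mM KCl, 3 mM MgCl2, BSA and SUPERase IN. The RNA retained after washing was released with biotin, then reverse transcribed, amplified by PCR and sequenced.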"}
{"binder": "B1", "binding signal": "0.524 R (bound/input frequency ratio)"}
{"binder": "B2", "binding signal": "0.806 R (bound/input frequency ratio)"}
{"binder": "B3", "binding signal": "0.802 R (bound/input frequency ratio)"}
{"binder": "B4", "binding signal": "1.16 R (bound/input frequency ratio)"}
{"binder": "B5", "binding signal": "1.4 R (bound/input frequency ratio)"}
{"binder": "B6", "binding signal": "0.828 R (bound/input frequency ratio)"}
{"binder": "B7", "binding signal": "0.725 R (bound/input frequency ratio)"}
{"binder": "B8", "binding signal": "6.06 R (bound/input frequency ratio)"}
{"binder": "B9", "binding signal": "6.03 R (bound/input frequency ratio)"}
{"binder": "B10", "binding signal": "8.2 R (bound/input frequency ratio)"}
{"binder": "B11", "binding signal": "6.41 R (bound/input frequency ratio)"}
{"binder": "B12", "binding signal": "1.59 R (bound/input frequency ratio)"}
{"binder": "B13", "binding signal": "7.57 R (bound/input frequency ratio)"}
{"binder": "B14", "binding signal": "5.69 R (bound/input frequency ratio)"}
{"binder": "B15", "binding signal": "7.42 R (bound/input frequency ratio)"}
